Test results taken from the supplement of paper PMC12282887.
± gives the standard deviation of the averaged measurements.

What was measured:
Assay in all cases: promoter activity interaction Z-score (Lux/OD deviation from empty-vector control); higher = stronger promoter induction by the compound
[1] = test system: E. coli BW25113 acrABp lux reporter
Method in brief: (§1)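 Reporter strains of E. coli BW25113 grew at 37°C in 40 µl LB Lennox in 384-well plates. Readings of OD600 and luminescence were taken every 30 min over 12 h, integrated over 0–8 h (wild type) or 1–9 h (deletion strains), and wells below 10% of the median growth value were excluded. Scores are Z-transformed residuals of growth-normalised luminescence from a fit against a control.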

[2] = test system: E. coli BW25113 marRABp lux reporter
Method in brief: as §1

[3] = test system: E. coli BW25113 micFp lux reporter
Method in brief: as §1

[4] = test system: E. coli BW25113 ompFp lux reporter
Method in brief: as §1

[5] = test system: E. coli BW25113 robp lux reporter
Method in brief: as §1

[6] = test system: E. coli BW25113 soxSp lux reporter
Method in brief: as §1

[7] = test system: E. coli BW25113 tolCp lux reporter
Method in brief: as §1

[8] = 14.6 µg/ml, genetic background: wild type
[9] = 14.6 µg/ml, genetic background: ΔmarA
[10] = 14.6 µg/ml, genetic background: Δrob
[11] = 14.6 µg/ml, genetic background: ΔsoxS
[12] = 29.3 µg/ml, genetic background: wild type
[13] = 29.3 µg/ml, genetic background: ΔmarA
[14] = 29.3 µg/ml, genetic background: Δrob
[15] = 29.3 µg/ml, genetic background: ΔsoxS
[16] = 58.6 µg/ml, genetic background: wild type
[17] = 58.6 µg/ml, genetic background: ΔmarA
[18] = 58.6 µg/ml, genetic background: Δrob
[19] = 58.6 µg/ml, genetic background: ΔsoxS
[20] = 117.2 µg/ml, genetic background: wild type
[21] = 117.2 µg/ml, genetic background: ΔmarA
[22] = 117.2 µg/ml, genetic background: Δrob
[23] = 117.2 µg/ml, genetic background: ΔsoxS

c1ccc2[nH]ccc2c1 [Indole]
promoter activity interaction Z-score [1, 8]: 0.275 ± 0.27
promoter activity interaction Z-score [1, 9]: 0.599 ± 0.24
promoter activity interaction Z-score [1, 10]: 0.275 ± 0.17
promoter activity interaction Z-score [1, 11]: 0.000826 ± 0.08
promoter activity interaction Z-score [1, 12]: 0.165 ± 0.071
promoter activity interaction Z-score [1, 13]: 0.0409 ± 0.28
promoter activity interaction Z-score [1, 14]: 0.281 ± 0.18
promoter activity interaction Z-score [1, 15]: 0.463 ± 0.32
promoter activity interaction Z-score [1, 16]: -0.112 ± 0.29
promoter activity interaction Z-score [1, 17]: 0.00303 ± 0.77
promoter activity interaction Z-score [1, 18]: -0.21 ± 0.23
promoter activity interaction Z-score [1, 19]: -0.312 ± 0.055
promoter activity interaction Z-score [1, 20]: 0.167 ± 0.52
promoter activity interaction Z-score [1, 21]: -0.375 ± 0.025
promoter activity interaction Z-score [1, 22]: -0.278 ± 0.012
promoter activity interaction Z-score [1, 23]: 0.0661 ± 0.25
promoter activity interaction Z-score [2, 8]: 0.304 ± 0.29
promoter activity interaction Z-score [2, 9]: 0.3765 ± 0.00083
promoter activity interaction Z-score [2, 10]: 0.103 ± 0.22
promoter activity interaction Z-score [2, 11]: 0.259 ± 0.025
promoter activity interaction Z-score [2, 12]: 0.16 ± 0.016
promoter activity interaction Z-score [2, 13]: 0.41 ± 0.022
promoter activity interaction Z-score [2, 14]: 0.118 ± 0.27
promoter activity interaction Z-score [2, 15]: 0.258 ± 0.2
promoter activity interaction Z-score [2, 16]: 0.085 ± 0.049
promoter activity interaction Z-score [2, 17]: -0.158 ± 0.041
promoter activity interaction Z-score [2, 18]: -0.0769 ± 0.035
promoter activity interaction Z-score [2, 19]: -0.0326 ± 0.017
promoter activity interaction Z-score [2, 20]: 0.965 ± 0.34
promoter activity interaction Z-score [2, 21]: 0.558 ± 0.15
promoter activity interaction Z-score [2, 22]: 0.0948 ± 0.28
promoter activity interaction Z-score [2, 23]: 0.629 ± 0.47
promoter activity interaction Z-score [3, 8]: -0.0516 ± 0.12
promoter activity interaction Z-score [3, 9]: 0.0327 ± 0.011
promoter activity interaction Z-score [3, 10]: 0.00243 ± 0.044
promoter activity interaction Z-score [3, 11]: 0.0247 ± 0.094
promoter activity interaction Z-score [3, 12]: -0.0146 ± 0.021
promoter activity interaction Z-score [3, 13]: -0.0163 ± 0.074
promoter activity interaction Z-score [3, 14]: 0.00613 ± 0.19
promoter activity interaction Z-score [3, 15]: 0.586 ± 0.069
promoter activity interaction Z-score [3, 16]: 0.0628 ± 0.13
promoter activity interaction Z-score [3, 17]: -0.00313 ± 0.016
promoter activity interaction Z-score [3, 18]: -0.138 ± 0.18
promoter activity interaction Z-score [3, 19]: 0.204 ± 0.28
promoter activity interaction Z-score [3, 20]: 0.516 ± 0.39
promoter activity interaction Z-score [3, 21]: -0.0638 ± 0.0022
promoter activity interaction Z-score [3, 22]: 0.0554 ± 0.19
promoter activity interaction Z-score [3, 23]: 0.622 ± 0.087
promoter activity interaction Z-score [4, 8]: 0.322 ± 0.069
promoter activity interaction Z-score [4, 9]: 0.511 ± 0.0093
promoter activity interaction Z-score [4, 10]: 0.571 ± 0.51
promoter activity interaction Z-score [4, 11]: 0.225 ± 0.49
promoter activity interaction Z-score [4, 12]: 0.195 ± 0.09
promoter activity interaction Z-score [4, 13]: 0.309 ± 0.31
promoter activity interaction Z-score [4, 14]: 0.788 ± 0.39
promoter activity interaction Z-score [4, 15]: 0.734 ± 0.24
promoter activity interaction Z-score [4, 16]: 0.0808 ± 0.21
promoter activity interaction Z-score [4, 17]: -0.0711 ± 0.22
promoter activity interaction Z-score [4, 18]: -0.121 ± 0.61
promoter activity interaction Z-score [4, 19]: -0.221 ± 0.36
promoter activity interaction Z-score [4, 20]: 0.63 ± 0.055
promoter activity interaction Z-score [4, 21]: 0.332 ± 0.29
promoter activity interaction Z-score [4, 22]: 0.341 ± 0.29
promoter activity interaction Z-score [4, 23]: 0.406 ± 0.096
promoter activity interaction Z-score [5, 8]: 0.568 ± 0.58
promoter activity interaction Z-score [5, 9]: 1.11 ± 0.29
promoter activity interaction Z-score [5, 10]: 0.842 ± 0.094
promoter activity interaction Z-score [5, 11]: 0.694 ± 0.19
promoter activity interaction Z-score [5, 12]: 0.773 ± 0.055
promoter activity interaction Z-score [5, 13]: 1.1 ± 0.014
promoter activity interaction Z-score [5, 14]: 0.598 ± 0.34
promoter activity interaction Z-score [5, 15]: 0.773 ± 0.2
promoter activity interaction Z-score [5, 16]: -0.0581 ± 0.17
promoter activity interaction Z-score [5, 17]: 0.148 ± 0.5
promoter activity interaction Z-score [5, 18]: 0.569 ± 0.13
promoter activity interaction Z-score [5, 19]: 0.0833 ± 0.58
promoter activity interaction Z-score [5, 20]: 0.0933 ± 0.09
promoter activity interaction Z-score [5, 21]: 0.0401 ± 0.093
promoter activity interaction Z-score [5, 22]: -0.335 ± 0.55
promoter activity interaction Z-score [5, 23]: 0.0103 ± 0.36
promoter activity interaction Z-score [6, 8]: 0.0112 ± 0.045
promoter activity interaction Z-score [6, 9]: -0.0857 ± 0.076
promoter activity interaction Z-score [6, 10]: -0.0709 ± 0.072
promoter activity interaction Z-score [6, 11]: 0.0403 ± 0.38
promoter activity interaction Z-score [6, 12]: -0.034 ± 0.11
promoter activity interaction Z-score [6, 13]: 0.0579 ± 0.018
promoter activity interaction Z-score [6, 14]: -0.0043 ± 0.038
promoter activity interaction Z-score [6, 15]: 0.238 ± 0.052
promoter activity interaction Z-score [6, 16]: -0.0963 ± 0.0079
promoter activity interaction Z-score [6, 17]: -0.00367 ± 0.068
promoter activity interaction Z-score [6, 18]: -0.169 ± 0.082
promoter activity interaction Z-score [6, 19]: -0.175 ± 0.24
promoter activity interaction Z-score [6, 20]: -0.134 ± 0.044
promoter activity interaction Z-score [6, 21]: -0.1992 ± 0.0019
promoter activity interaction Z-score [6, 22]: -0.22 ± 0.15
promoter activity interaction Z-score [6, 23]: -0.0773 ± 0.035
promoter activity interaction Z-score [7, 8]: 0.801 ± 1.5
promoter activity interaction Z-score [7, 9]: 0.744 ± 0.49
promoter activity interaction Z-score [7, 10]: -0.506 ± 0.39
promoter activity interaction Z-score [7, 11]: -0.474 ± 0.23
promoter activity interaction Z-score [7, 12]: -0.36 ± 0.35
promoter activity interaction Z-score [7, 13]: 0.821 ± 1.3
promoter activity interaction Z-score [7, 14]: 0.287 ± 0.068
promoter activity interaction Z-score [7, 15]: 2.02 ± 0.35
promoter activity interaction Z-score [7, 16]: -0.246 ± 0.9
promoter activity interaction Z-score [7, 17]: 0.0426 ± 0.17
promoter activity interaction Z-score [7, 18]: -0.244 ± 0.44
promoter activity interaction Z-score [7, 19]: 1.06 ± 0.6
promoter activity interaction Z-score [7, 20]: -0.0345 ± 0.59
promoter activity interaction Z-score [7, 21]: -0.841 ± 0.13
promoter activity interaction Z-score [7, 22]: -1.12 ± 0.97
promoter activity interaction Z-score [7, 23]: -0.0289 ± 0.16
